Source: PubChem BioAssay
PI5P4K alpha inh – qHTS for Inhibitors of phosphatidylinositol 5-phosphate 4-kinase (PI5P4K) | Phosphatidylinositol 5-phosphate 4-kinase type-2 alpha (Homo sapiens), P48426 | PI5P4Kalpha enzyme, ADP-Glo luminescence, 60 min; stronger effect = lower value | max response, % | 330,000 tested, 1.2% active; active = max response of -50% or lower; inconclusive = between -30% and -50%; inactive = -30% or higher; note: value at the top dose of about 77 µM; % is set by controls: 0 for no effect and ±100 for the full control effect
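Luminescence from ADP-Glo served as readout of PI5P4Kalpha activity in a qHTS format. Reaction: enzyme, substrate, compound, ATP at 5 microM final, 60 min at RT.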
PI4K2A block – qHTS for small molecular inhibitors of PI4K2A. Phosphatidylinositol 4-kinase type 2-alpha (Homo sapiens), Q9BTU6. purified PI4K2A, ADP-Glo luminescence, 1 h; stronger effect = lower value. activity change, negative = inhibition, % at 76.9 µM. 420,000 tested, 0.13% active. AID 1346378, 2018; in the data active = activity change below about -50%; inconclusive = mostly about -30% to -49%;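 note: -100% = wells without enzyme as full effect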
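PI4K2A activity was measured by ADP-Glo luminescence: enzyme (4 ug/mL stock) and phosphatidylinositol (1.2 mM stock) in Tris pH 7.5/MgCl2/EGTA/Triton X-100 buffer were reacted with ATP (300 microM stock) for one hour at ambient temperature.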
DRD3 agonist – qHTS of D3 Dopamine Receptor Agonist: qHTS | D(3) dopamine receptor (Homo sapiens), P35462 | D3R DiscoveRx beta-arrestin cells, luminescence, 90 min | max activation, % | 410,000 tested, 0.58% active | AID 652048, 2013; in the data active = max activation above about 30%; note: 0% is about no effect
Target sequence (P35462 whole entry, looked up): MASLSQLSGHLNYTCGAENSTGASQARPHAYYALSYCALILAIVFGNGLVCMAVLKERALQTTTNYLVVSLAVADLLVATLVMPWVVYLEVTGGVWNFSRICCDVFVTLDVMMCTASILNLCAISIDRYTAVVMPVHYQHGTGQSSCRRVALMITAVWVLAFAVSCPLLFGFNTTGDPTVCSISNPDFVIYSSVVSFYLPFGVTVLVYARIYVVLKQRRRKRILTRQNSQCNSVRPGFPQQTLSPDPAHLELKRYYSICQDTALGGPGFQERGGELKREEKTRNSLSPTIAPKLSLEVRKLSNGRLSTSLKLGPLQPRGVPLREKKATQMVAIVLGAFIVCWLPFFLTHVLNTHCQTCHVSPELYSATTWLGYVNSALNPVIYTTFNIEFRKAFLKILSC
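Agonist mode: compounds and dopamine controls were applied to plated cells for 90 min at 37 degrees C after an overnight attachment at 1500 cells/well. Luminescent read-out followed 30 - 60 minutes at room temperature with DiscoveRx detection reagent.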
LDHA block – qHTS assay for inhibitors of human lactate dehydrogenase; 480,000 tested, 0.15% active; activity change, % (values are at about 110 or 230 µM); purified LDHA, NADH/diaphorase-resazurin fluorescence; stronger effect = lower value; AID 1347041, 2019; L-lactate dehydrogenase A chain (Homo sapiens), P00338; in the data active = activity change below about -30%; inconclusive = mostly about -25% to -30%;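 note: plate controls were DMSO wells for no effect and wells without enzyme for full effect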
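Remaining NADH was detected by diaphorase (0.133 mg/mL) converting 37 µM resazurin to fluorescent resorufin, read at 0 and 20 minutes. The preceding 5-minute room-temperature reaction used 2 nM LDHA, 0.2 mM sodium pyruvate and 0.06 mM NADH at pH 7.4.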
DRD3 antagonist – qHTS of D3 Dopamine Receptor Antagonist: qHTS. D(3) dopamine receptor (Homo sapiens), P35462. D3R cells, DiscoveRx beta-arrestin luminescence, antagonist mode; stronger effect = lower value. max response, negative = inhibition, %. 360,000 tested, 2.5% active. AID 652054, 2013; in the data active = max response below about -50%; inconclusive = no clear call, values can overlap the other calls; note: % is set by controls: 0 for no effect and ±100 for the full control effect
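Cells expressing the human receptor were seeded at 1500 cells/well, incubated overnight at 37 degrees C in 5% CO2, then exposed to library compounds with dopamine controls for 90 minutes at 37 degrees C before luminescent detection.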
Numbers without * were called inactive; ? = inconclusive; . = not tested or not shown; ! = a repeat was not active. Compounds with a hit are over-represented: about 3.3% of the library has one in this group of screens.

SMILES | PI5P4K alpha inh | PI4K2A block | DRD3 agonist | LDHA block | DRD3 antagonist
CN(CCNC(=O)CCCOc1cc(=O)n(C)c2ccccc12)Cc1ccccc1 | 1 | 7 | -16 | -2 | -93*
CN(CCOc1ccc(Br)cc1)CC(O)c1ccccc1 (stereo not given) | -2 | -1 | -13 | -15 | -18
N#Cc1c(-c2cccs2)nc(SCC(=O)c2cccs2)[nH]c1=O | -70* | 5 | 1 | 5 | -16
CC(C)(C)CC(C)(C)c1ccc(O)c(CN2CCN(CCC#N)CC2)c1 | . | 3 | 1 | 7 | -21
CCCn1c(=O)[nH]c(=O)c2c3c(cnc21)C(=O)CC(c1ccco1)C3 (stereo not given) | . | . | . | 6 | .
C/C(=N\NC(=O)c1ccc(NS(=O)(=O)c2cccs2)cc1)c1ccccc1 | -53* | -5 | 13 | 1 | 6
CCCCNC(=O)C(=O)NCCc1c[nH]c2ccccc12 | . | . | . | 17 | .
COc1cc(OC)cc(OC(=O)C2CCCCC2)c1 | . | . | . | 2 | .
COc1cc(/C=N/Nc2nc(=O)[nH]nc2C)cc([N+](=O)[O-])c1O | -52* | -6 | -10 | -1 | -10
CCCCCCCCN1C(=O)[C@H](CC(=O)NCc2cccs2)C[C@@]2(C(=O)OC)CC(C)(C)CC=C12 | 2 | -9 | 44* | 4 | 42
C=CCN1c2ccccc2[C@]23C[C@@H](C(=O)OC)N(C(=O)c4cccs4)C2=NC(C(=O)OC)=C(C(=O)OC)[C@H]13 | -52* | 0 | -1 | 0 | 3
Cc1oc(-c2ccc(C(=O)N3CCOCC3)cc2)nc1CS(=O)(=O)c1ccccc1 | . | . | . | 6 | .
COc1cc(C(=O)COC(=O)COc2cc(Cl)c(Cl)cc2Cl)cc(OC)c1OC | . | . | . | 8 | .
CCN1CCCCC(NC(=O)COCc2ccccc2)C1=O (stereo not given) | . | 4 | . | . | .
CCN1C(=O)[C@H]2[C@@H](c3ccc(-c4ccc(Cl)c(Cl)c4)c(OC)c3)N[C@@](C)(C(=O)OC)[C@H]2C1=O | -60* | 4 | -10 | 2 | -12
CN(CC(=O)Nc1ccc(F)cc1)C(=O)CCc1nc2ccccc2c(=O)[nH]1 | 4 | 0 | -16 | 2 | -54*
O=C(Nc1ccc(N2CCN(C(=O)c3ccc(Cl)cc3)CC2)cc1)c1ccc2c(c1)OCCO2 | . | 6 | 43* | -1 | 23
CN(C)c1cc(C#N)ccn1 | . | . | . | -9 | .
O=C(CN1CCCC1)Nc1ccc(F)c(Cl)c1 | -4 | -6 | -20 | -15 | -28
O=C(c1ccc(Cl)c(S(=O)(=O)Nc2ccc(F)cc2)c1)N1CCN(c2ccccn2)CC1 | . | -2 | 38* | -5 | 33
N#CC1=C2SCN(C3CCCCC3)CN2C(=O)CC1c1ccc(Br)cc1 (stereo not given) | . | -2 | 0 | 12 | .
Cc1ccc(NC(=O)Cn2c3ncccc3c(=O)n2-c2ccc(C)c(C)c2)c(Cl)c1 | . | . | . | 8 | .
Cc1cccc(N2CCN(C(=O)c3ccnn3C)CC2)c1C | -6 | 2 | 6 | -1 | 4
Cc1cc(C)c2c(CN3CCCCC3)cc(=O)oc2c1 | 4 | 0 | 2 | 0 | 4
Cc1cc(C(=O)NCCc2ccccc2)ccc1[N+](=O)[O-] | . | 4 | -12 | -6 | -55*
SMILES | PI5P4K alpha inh | PI4K2A block | DRD3 agonist | LDHA block | DRD3 antagonist
COC(=O)c1cccc(N2CCCC2=O)c1 | 0 | -3 | 0 | -9 | -1
O=c1[nH][nH]c(=S)n1C1CCCCC1 | -69* | 0 | 13 | -5 | 0
CCc1ccc(/C=C/C(=O)O)cc1 | . | . | . | 8 | .
Cc1cc(C)cc(Nc2nc3c(S(=O)(=O)c4cccc(Cl)c4)nnn3c3ccsc23)c1 | . | 0 | 54* | 6 | .
Cc1ccc2cc(CN(CC3CCCO3)C(=O)NC3CCCCC3)c(=O)[nH]c2c1C (stereo not given) | . | 3 | 0 | -4 | 16
C1=C(c2ccccc2)CCN(c2nc3ccccc3n3cnnc23)C1 | -21 | 5 | -6 | -3 | -70*
CC(C)COCCCN | . | . | . | 5 | .
O=C(Nc1ccccc1)C1=C[C@@H](c2csc3ccccc23)C[C@@H](OCc2ccc(CO)cc2)O1 | 6 | -1 | -32 | 0 | -51*
O=C(CCCCl)c1ccc2c(c1)OCCO2 | . | . | . | 15 | .
Oc1ccc(C=NNc2ccccn2)c(O)c1 | -8 | -18 | 1 | 3 | -61*
Cc1oc(=O)c(NC(=O)c2cccc(Cl)c2)cc1C(=O)c1ccccc1 | -18 | 2 | -7 | -2 | -63*
O=C(c1ccc(Br)o1)N1CCN(C/C=C/c2ccccc2)CC1 | -2 | 0 | -10 | 0 | -69*
Nc1c(N2CCCC2)c2ccccc2oc1=O | 5 | 6 | 44* | -15 | 11
COc1cccc(C(=O)Nc2cc(C(C)(C)C)no2)c1 | . | . | . | 8 | .
CCOc1cccc2cc(S(=O)(=O)c3cc(F)cc(F)c3)c(=O)oc12 | . | . | . | -6 | .
CC(C)(C)NC(=O)C(c1cc2ccccc2o1)n1c(=O)c(-c2ccco2)nc2ccccc21 (stereo not given) | -58* | -6 | -7 | -4 | -24
CCN(Cc1ccc2c(c1)OCO2)C(=O)CSc1ncnc2sccc12 | -6 | -4 | 19 | -3 | 1
COC(=O)CNC(=O)CSCc1ccccc1 | . | . | . | 5 | .
Cc1ccc(OCC(O)CN2CCN(c3ccccc3)CC2)cc1 (stereo not given) | . | 6 | 10 | 5 | -75*
CC(OC(=O)c1ccc(CCNS(C)(=O)=O)cc1)C(=O)N(C(C)C)C(C)C (stereo not given) | . | . | . | 9 | .
CCOC(=O)C1=C(C)N(Cc2ccccc2)C(=O)NC1c1ccccc1OS(=O)(=O)c1ccccc1[N+](=O)[O-] (stereo not given) | -1 | -1 | 46* | 0 | 0
CCCNC(=S)Nc1cc(Cl)c(N)c(Cl)c1 | . | . | . | 10 | .
